Source: PMC5540273 (PLoS ONE, 2017)
Values joined by “and” are separate entries in the source; they are usually repeats but may differ in a detail not shown here. Identical values can stand only once. Like-named read-outs stand apart in the source and are kept apart here.

Tests used:
AAK1 = details: concentration: 1 μM, replicates: in singlicate; n = 1
ABL1-nonphosphorylated = details: concentration: 1 μM, replicates: in singlicate, n = 1
ABL1-phosphorylated = details: concentration: 1 μM, replicates: in singlicate, n = 1
VPS34 = tested on: T1, VPS34
T1 construct: gene PIK3C3

p38-alpha = tested on: T2, p38-alpha
T2 construct: gene MAPK14

TRKC = tested on: T3, TRKC
T3 construct: gene NTRK3

YSK4 = tested on: T4, YSK4
T4 construct: gene MAP3K19

[1] = tested on: TYK2(JH2domain-pseudokinase)
[2] = tested on: TYK2(JH1domain-catalytic)
YANK1 = tested on: T5, YANK1
T5 construct: gene STK32A

TRKA = tested on: T6, TRKA
T6 construct: gene NTRK1
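Throughout, for %Inh: KINOMEscan kinase panel screen.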
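Throughout, for Kd: kd values determined as follow-up on hits from a single-replicate KINOMEscan panel screen.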

Cc1ccc(NC(=O)c2cccc(C#N)c2)cc1-c1ccc(C(=O)Nc2ccncc2)cc1 [GSK1398463]
%Inh (AAK1): 73% | %Inh (ABL1-nonphosphorylated): 50% | %Inh (ABL1-phosphorylated): 10%

CSc1nn2c(=O)cc(N3CCOCC3)nc2n1Cc1cccc(Cl)c1Cl [GSK2347225]
Kd (VPS34): 0.00072 µM | %Inh (AAK1): 7% | %Inh (ABL1-nonphosphorylated): 0% | %Inh (ABL1-phosphorylated): 0%

COc1ccc(NC(=O)c2ccc(-c3cc(-c4nnc(C)o4)ccc3C)cc2)cc1 [GW595885]
Kd (p38-alpha): 0.18 µM | %Inh (AAK1): 0% | %Inh (ABL1-nonphosphorylated): 0% | %Inh (ABL1-phosphorylated): 0%

CCCc1ccc(S(=O)(=O)NC2CCN(c3ccnc(Nc4ccc(OC)cc4)n3)C2)cc1 (stereo not shown) [GSK1379737]
Kd (ULK1): > 10 µM | %Inh (AAK1): 0% | %Inh (ABL1-nonphosphorylated): 0% | %Inh (ABL1-phosphorylated): 0%

Fc1ccc(Nc2nccc(-c3c(-c4ccc(Cl)cc4)nn4ncccc34)n2)cc1F [GW829058]
Kd (TNIK): > 10 µM | Kd (ULK2): > 10 µM | %Inh (AAK1): 0% | %Inh (ABL1-nonphosphorylated): 0% | %Inh (ABL1-phosphorylated): 17%

Cc1cccc(-c2nc(Nc3ccc4[nH]nnc4c3)c3ccccc3n2)n1 [GW867587]
%Inh (AAK1): 0% | %Inh (ABL1-nonphosphorylated): 78% | %Inh (ABL1-phosphorylated): 47%

CNc1nccc(-c2c(-c3ccc(F)cc3)ncn2C2CCN(C)CC2)n1 [SB-222903]
Kd (p38-alpha): 0.053 µM | %Inh (AAK1): 0% | %Inh (ABL1-nonphosphorylated): 34% | %Inh (ABL1-phosphorylated): 6%

Clc1ccc(-c2cc(-c3c[nH]nc3-c3ccccn3)ccn2)cc1 [GW681251]
Kd (TNIK): 0.39 µM | Kd (TRKC): > 10 µM | %Inh (AAK1): 2% | %Inh (ABL1-nonphosphorylated): 0% | %Inh (ABL1-phosphorylated): 0%

COc1ccc(-c2nc3n(c2-c2ccncc2)CCC3)cc1 [SKF-104493]
Kd (YSK4): > 10 µM | Kd (p38-alpha): 0.22 µM and 0.13 µM | %Inh (AAK1): 0% | %Inh (ABL1-nonphosphorylated; 1 µM): 51% and 2% | %Inh (ABL1-phosphorylated; 1 µM): 20% and 0%

Nc1nc(-c2cccnc2)c(-c2ccnc3ccccc23)s1 [GW684083]
Kd (TNIK): > 10 µM | %Inh (AAK1): 57% | %Inh (ABL1-nonphosphorylated): 0% | %Inh (ABL1-phosphorylated): 0%

O=c1cc(N2CCOCC2)nc2n(Cc3cccc(Cl)c3)ccn12 [GSK2296823]
Kd (VPS34): 0.035 µM | %Inh (AAK1): 0% | %Inh (ABL1-nonphosphorylated): 0% | %Inh (ABL1-phosphorylated): 7%

Fc1cccc(COc2ccc(Nc3ncnc4cc[nH]c34)cc2Cl)c1
%Inh (AAK1): 4% | %Inh (ABL1-nonphosphorylated): 19% | %Inh (ABL1-phosphorylated): 21%

CN1c2ccc(-c3ccc(C(=O)NCCO)cc3)cc2-c2[nH]ncc2S1(=O)=O
Kd [1]: 0.13 µM | %Inh (AAK1): 54% | %Inh (ABL1-nonphosphorylated): 33% | %Inh (ABL1-phosphorylated): 15%

OCCOCCn1ccc2ncnc(Nc3ccc(Oc4cccc(Cl)c4)c(Cl)c3)c21
%Inh (AAK1): 0% | %Inh (ABL1-nonphosphorylated): 24% | %Inh (ABL1-phosphorylated): 0%

Cn1cc(-c2ccc3c(c2)CCN3C(=O)Cc2cccc(C(F)(F)F)c2)c2c(N)ncnc21 [GSK2606414]
%Inh (AAK1): 0% | %Inh (ABL1-nonphosphorylated): 0% | %Inh (ABL1-phosphorylated): 0%

CC(C)N1CCC(n2cnc(-c3ccc(F)cc3)c2-c2ccnc(N)n2)CC1 [SB-223132]
Kd (p38-alpha): 0.16 µM | %Inh (AAK1): 9% | %Inh (ABL1-nonphosphorylated): 50% | %Inh (ABL1-phosphorylated): 19%

CNc1nccc(-c2c(-c3ccc(F)cc3)ncn2CCCN2CCOCC2)n1 [SB-222516]
%Inh (AAK1): 0% | %Inh (ABL1-nonphosphorylated): 23% | %Inh (ABL1-phosphorylated): 0%

CCC(CC)(CC)n1cnc2c(N)ncnc21 [SKF-97620]
Kd (TNIK): > 10 µM | %Inh (AAK1): 0% | %Inh (ABL1-nonphosphorylated): 27% | %Inh (ABL1-phosphorylated): 6%

Nc1nc(-c2ccccn2)c(-c2ccnc3ccccc23)s1 [GW548057]
Kd (WNK4): > 10 µM | %Inh (AAK1): 1% | %Inh (ABL1-nonphosphorylated): 28% | %Inh (ABL1-phosphorylated): 26%

Cl.Cl.c1ccc(-c2cc3ccncc3cc2OC2CCNCC2)cc1 [GSK1122999]
%Inh (AAK1): 27% | %Inh (ABL1-nonphosphorylated): 0% | %Inh (ABL1-phosphorylated): 0%

CCc1nc(-c2cccc(N(C)S(=O)(=O)c3ccccc3)c2)c(-c2ccnc(Nc3ccc(N4CCN(C(C)=O)CC4)nc3)n2)s1 [GSK1645895]
Kd (ZAK): 0.22 µM | %Inh (AAK1): 26% | %Inh (ABL1-nonphosphorylated): 28% | %Inh (ABL1-phosphorylated): 7%

CN1CCC(n2cnc(-c3ccc(F)cc3)c2-c2ccnc(NC3CCNCC3)n2)CC1 [SB-229482]
Kd (p38-alpha): 0.22 µM | %Inh (AAK1): 7% | %Inh (ABL1-nonphosphorylated): 44% | %Inh (ABL1-phosphorylated): 0%

C[C@@H]1CCN(C(=O)CO)C[C@@H]1N(C)c1ncnc2[nH]ccc12
Kd [2]: 0.11 µM | %Inh (AAK1): 8% | %Inh (ABL1-nonphosphorylated): 35% | %Inh (ABL1-phosphorylated): 0%

Cl.Fc1ccccc1COc1ccc(Nc2ncnc3ccc(-c4nnc(C(F)(F)F)o4)cc23)cc1Cl [GW424170]
%Inh (AAK1): 0% | %Inh (ABL1-nonphosphorylated): 0% | %Inh (ABL1-phosphorylated): 0%

Cn1ccc2ncnc(Oc3ccc(NC(=O)Nc4cccnc4)c(Cl)c3)c21
%Inh (AAK1): 19% | %Inh (ABL1-nonphosphorylated): 23% | %Inh (ABL1-phosphorylated): 0%

FC(F)(F)c1ccc(-c2cc(-c3c[nH]nc3-c3ccccn3)ccn2)cc1 [GW599550]
Kd (YANK1): > 10 µM | %Inh (AAK1): 24% | %Inh (ABL1-nonphosphorylated): 17% | %Inh (ABL1-phosphorylated): 21%

CC(=O)Nc1n[nH]c2ncc(-c3ccccc3)cc12 [SB-548492]
Kd (TRKA): 2.5 µM | Kd [1]: 0.58 µM | %Inh (AAK1): 0% | %Inh (ABL1-nonphosphorylated): 49% | %Inh (ABL1-phosphorylated): 20%
